According to the supplement of paper PMC11732987, “Enantioselective OTUD7B fragment discovery through chemoproteomics screening and high-throughput optimisation” (Communications Chemistry, 2025):

Experiments:
Assay in all cases: log2 ratio of Biotin-Ahx-Ub-VS probe labelling (fragment/DMSO); higher = less target engagement (more negative = stronger competition), active = hit call of the paper (q ≤ 0.05, log2 ratio ≤ -1)
Settings in all cases: compound concentration: 200 uM; treatment time: 3 h
OTUD6B = biological target: T1, OTUD6B (UniProt Q8N6M0)
T1 sequence (whole entry): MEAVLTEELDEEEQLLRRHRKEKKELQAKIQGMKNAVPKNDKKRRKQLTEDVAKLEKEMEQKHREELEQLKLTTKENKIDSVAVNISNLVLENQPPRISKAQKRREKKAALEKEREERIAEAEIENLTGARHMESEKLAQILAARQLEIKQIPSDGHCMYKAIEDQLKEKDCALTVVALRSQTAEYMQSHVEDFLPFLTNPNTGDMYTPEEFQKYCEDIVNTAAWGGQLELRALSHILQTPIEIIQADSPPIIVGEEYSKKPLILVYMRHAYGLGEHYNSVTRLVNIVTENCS
In short: (§1)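 Using Biotin-Ahx-Ub-VS at 0.5 µM final for 1 h, DUBs were labelled in HEK293T lysate (495 µg per sample) that had first been treated in triplicate with fragment at 200 µM or vehicle for 3 h. NeutrAvidin enrichment, LysC and trypsin digestion and diaPASEF LC-MS/MS followed. Spectronaut label-free quantities were global-median-normalised. Values are average log2 fragment/vehicle ratios by unpaired t-test, using proteins with ≥2 unique peptides.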

OTUD7B = biological target: T2, OTUD7B (UniProt Q6GQQ9)
T2 sequence (whole entry): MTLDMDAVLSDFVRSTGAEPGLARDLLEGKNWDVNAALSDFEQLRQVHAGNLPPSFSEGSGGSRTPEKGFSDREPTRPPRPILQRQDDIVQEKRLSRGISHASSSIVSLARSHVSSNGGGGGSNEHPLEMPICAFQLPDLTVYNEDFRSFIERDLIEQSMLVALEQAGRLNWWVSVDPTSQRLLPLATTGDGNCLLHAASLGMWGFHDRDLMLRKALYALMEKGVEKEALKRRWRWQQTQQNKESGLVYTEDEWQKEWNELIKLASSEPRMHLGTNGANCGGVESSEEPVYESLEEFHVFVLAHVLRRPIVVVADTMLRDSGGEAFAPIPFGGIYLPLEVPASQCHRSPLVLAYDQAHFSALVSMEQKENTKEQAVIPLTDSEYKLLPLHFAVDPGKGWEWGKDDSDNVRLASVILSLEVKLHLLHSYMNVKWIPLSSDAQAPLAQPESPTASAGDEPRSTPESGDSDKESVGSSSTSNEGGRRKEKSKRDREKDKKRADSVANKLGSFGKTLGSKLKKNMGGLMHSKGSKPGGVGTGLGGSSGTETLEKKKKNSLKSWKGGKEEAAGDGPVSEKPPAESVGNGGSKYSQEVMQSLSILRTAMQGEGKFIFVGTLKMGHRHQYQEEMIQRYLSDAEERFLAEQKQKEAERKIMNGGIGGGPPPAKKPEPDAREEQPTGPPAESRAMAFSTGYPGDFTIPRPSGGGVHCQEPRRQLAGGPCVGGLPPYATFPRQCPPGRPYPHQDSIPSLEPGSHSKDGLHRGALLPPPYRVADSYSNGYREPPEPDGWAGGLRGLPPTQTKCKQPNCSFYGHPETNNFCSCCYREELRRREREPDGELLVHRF
In short: as §1

PRPF8 = PRPF8 (UniProt Q6P2Q9)
In short: as §1

PSMD7 = biological target: T3, PSMD7 (UniProt P51665)
T3 sequence (whole entry): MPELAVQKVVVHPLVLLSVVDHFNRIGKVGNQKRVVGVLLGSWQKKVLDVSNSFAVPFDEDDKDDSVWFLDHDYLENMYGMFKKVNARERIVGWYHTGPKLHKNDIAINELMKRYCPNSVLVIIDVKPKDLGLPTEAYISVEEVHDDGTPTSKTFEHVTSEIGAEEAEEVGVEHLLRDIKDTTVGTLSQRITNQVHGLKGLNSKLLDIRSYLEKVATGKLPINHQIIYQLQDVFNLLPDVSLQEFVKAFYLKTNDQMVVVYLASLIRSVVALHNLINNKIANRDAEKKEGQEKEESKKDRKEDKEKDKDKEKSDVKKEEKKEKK
In short: as §1

UCHL1 = UCHL1 (UniProt P09936)
Sequence of UCHL1 (P09936 whole entry, looked up): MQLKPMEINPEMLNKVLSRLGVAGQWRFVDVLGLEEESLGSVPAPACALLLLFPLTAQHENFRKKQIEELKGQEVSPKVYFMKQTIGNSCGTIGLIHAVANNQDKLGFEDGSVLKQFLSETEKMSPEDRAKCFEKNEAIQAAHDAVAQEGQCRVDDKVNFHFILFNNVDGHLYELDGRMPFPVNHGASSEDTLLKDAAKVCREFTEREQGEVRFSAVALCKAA
In short: as §1

UCHL3 = biological target: T4, UCHL3 (UniProt P15374)
T4 sequence (whole entry): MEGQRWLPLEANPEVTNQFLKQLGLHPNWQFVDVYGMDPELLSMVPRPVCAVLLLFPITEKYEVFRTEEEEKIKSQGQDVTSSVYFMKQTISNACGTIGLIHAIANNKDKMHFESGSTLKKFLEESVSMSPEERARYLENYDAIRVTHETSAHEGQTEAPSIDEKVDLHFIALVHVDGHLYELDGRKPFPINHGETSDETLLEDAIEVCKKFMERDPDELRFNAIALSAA
In short: as §1

UCHL5 = biological target: T5, UCHL5 (UniProt Q9Y5K5)
T5 sequence (whole entry): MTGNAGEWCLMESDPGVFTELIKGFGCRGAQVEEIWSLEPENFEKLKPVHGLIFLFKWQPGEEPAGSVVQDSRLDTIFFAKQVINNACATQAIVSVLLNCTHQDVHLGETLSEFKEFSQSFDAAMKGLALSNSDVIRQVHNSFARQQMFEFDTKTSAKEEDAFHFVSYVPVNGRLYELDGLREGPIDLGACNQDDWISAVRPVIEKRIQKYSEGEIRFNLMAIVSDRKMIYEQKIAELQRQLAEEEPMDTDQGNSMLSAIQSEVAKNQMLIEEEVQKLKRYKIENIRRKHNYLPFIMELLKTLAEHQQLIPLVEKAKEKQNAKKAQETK
In short: as §1

USP10 = USP10 (UniProt Q14694)
Sequence of USP10 (Q14694 whole entry): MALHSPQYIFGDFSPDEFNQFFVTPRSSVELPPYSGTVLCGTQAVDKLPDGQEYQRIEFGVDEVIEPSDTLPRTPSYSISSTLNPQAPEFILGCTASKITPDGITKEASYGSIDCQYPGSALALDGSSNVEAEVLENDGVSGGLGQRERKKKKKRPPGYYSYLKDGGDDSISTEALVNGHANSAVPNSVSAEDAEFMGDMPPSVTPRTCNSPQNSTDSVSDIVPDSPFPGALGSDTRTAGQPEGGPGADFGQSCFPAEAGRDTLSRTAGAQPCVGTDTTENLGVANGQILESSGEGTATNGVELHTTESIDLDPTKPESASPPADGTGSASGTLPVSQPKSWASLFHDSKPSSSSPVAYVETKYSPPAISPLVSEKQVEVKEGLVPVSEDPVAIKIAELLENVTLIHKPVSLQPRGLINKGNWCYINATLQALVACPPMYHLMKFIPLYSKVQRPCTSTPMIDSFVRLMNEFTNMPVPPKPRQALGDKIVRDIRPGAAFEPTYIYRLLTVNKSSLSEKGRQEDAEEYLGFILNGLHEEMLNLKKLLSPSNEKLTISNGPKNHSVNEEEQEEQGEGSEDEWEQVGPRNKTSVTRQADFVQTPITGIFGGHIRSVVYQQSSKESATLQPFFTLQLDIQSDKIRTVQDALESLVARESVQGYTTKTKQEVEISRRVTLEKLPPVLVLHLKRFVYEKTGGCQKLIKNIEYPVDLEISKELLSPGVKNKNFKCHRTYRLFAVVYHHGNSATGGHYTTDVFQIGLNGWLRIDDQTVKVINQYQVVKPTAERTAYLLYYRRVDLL
In short: as §1

USP15 = biological target: T6, USP15 (UniProt Q9Y4E8)
T6 sequence (whole entry): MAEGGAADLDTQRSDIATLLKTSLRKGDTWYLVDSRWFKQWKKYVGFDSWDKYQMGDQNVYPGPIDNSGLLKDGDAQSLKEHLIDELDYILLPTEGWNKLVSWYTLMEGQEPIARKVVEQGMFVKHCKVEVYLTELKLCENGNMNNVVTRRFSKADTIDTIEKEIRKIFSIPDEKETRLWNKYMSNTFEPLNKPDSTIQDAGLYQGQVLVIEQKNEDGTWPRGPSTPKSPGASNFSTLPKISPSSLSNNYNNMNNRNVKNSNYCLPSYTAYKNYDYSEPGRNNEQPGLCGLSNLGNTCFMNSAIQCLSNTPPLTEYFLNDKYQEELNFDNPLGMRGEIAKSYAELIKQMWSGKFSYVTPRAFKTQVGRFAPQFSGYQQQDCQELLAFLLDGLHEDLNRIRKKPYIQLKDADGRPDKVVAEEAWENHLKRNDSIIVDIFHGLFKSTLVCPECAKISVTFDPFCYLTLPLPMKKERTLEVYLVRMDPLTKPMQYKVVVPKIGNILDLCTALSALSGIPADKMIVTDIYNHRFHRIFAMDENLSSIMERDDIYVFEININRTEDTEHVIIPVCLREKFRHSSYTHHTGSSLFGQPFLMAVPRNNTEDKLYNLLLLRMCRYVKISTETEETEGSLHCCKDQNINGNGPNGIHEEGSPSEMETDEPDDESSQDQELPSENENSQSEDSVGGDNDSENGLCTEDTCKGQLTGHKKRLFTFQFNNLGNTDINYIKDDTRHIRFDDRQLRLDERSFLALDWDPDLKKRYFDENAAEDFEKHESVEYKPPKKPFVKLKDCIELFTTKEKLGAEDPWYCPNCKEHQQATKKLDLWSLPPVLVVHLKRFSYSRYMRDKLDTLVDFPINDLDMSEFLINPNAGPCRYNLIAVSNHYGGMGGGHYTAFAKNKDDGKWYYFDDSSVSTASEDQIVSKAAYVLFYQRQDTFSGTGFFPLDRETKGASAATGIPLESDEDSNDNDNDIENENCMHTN
In short: as §1

USP16 = USP16 (UniProt Q9Y5T5)
Sequence of USP16 (Q9Y5T5 whole entry, looked up): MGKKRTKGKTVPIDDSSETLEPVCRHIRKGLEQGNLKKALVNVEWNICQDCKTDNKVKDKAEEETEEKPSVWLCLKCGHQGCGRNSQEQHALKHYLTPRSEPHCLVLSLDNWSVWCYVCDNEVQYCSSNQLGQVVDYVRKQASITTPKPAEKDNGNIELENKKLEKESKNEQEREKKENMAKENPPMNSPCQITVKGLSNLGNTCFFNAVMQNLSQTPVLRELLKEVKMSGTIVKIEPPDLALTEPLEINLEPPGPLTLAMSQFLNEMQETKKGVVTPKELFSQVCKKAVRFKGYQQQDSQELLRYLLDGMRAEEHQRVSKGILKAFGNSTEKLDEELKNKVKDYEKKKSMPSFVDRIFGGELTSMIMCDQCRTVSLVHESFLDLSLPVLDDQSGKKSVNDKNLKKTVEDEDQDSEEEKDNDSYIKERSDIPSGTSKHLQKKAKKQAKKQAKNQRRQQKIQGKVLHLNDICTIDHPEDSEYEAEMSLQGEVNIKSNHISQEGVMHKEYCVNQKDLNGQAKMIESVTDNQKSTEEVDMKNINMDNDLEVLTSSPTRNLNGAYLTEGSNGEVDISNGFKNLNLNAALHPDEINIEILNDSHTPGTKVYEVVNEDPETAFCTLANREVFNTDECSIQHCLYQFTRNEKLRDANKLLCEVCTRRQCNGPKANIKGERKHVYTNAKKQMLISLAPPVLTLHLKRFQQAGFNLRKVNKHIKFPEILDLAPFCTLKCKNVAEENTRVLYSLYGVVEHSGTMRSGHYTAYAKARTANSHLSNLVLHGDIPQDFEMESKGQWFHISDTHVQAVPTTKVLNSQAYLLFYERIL
In short: as §1

Measured: log2 ratio of Biotin-Ahx-Ub-VS probe labelling

O=C(CCl)NC1CCS(=O)(=O)c2ccccc21 (stereo not given)
active: OTUD7B -1.79 | UCHL1 -1.81
inactive: OTUD6B -0.258 | PRPF8 -0.00882 | PSMD7 -0.335 | UCHL3 0.125 | UCHL5 -0.554 | USP10 0.0657 | USP15 -0.242 | USP16 -0.0991
